# NPSR antag: qHTS Assay for Antagonists of the Neuropeptide S Receptor: cAMP Signal Transduction; 220,000 compounds, 1% hits; Q6W5P4; AID 1461, 2008; Potency, µM (highest dose often 38.3 µM), for inactives: top-dose activity change, negative = inhibition, usual class: inhibitors; CHO-NPSR cells, cAMP TR-FRET, antagonist mode; note: potency is the fitted concentration of half-maximal effect; % is set by controls: 0 for no effect and ±100 for the full control effect; nearly all actives have a fitted effect of over 50% in size
# TRb-SRC2 inh: qHTS for Inhibitors of the Interaction of Thyroid Hormone Receptor and Steroid Receptor Coregulator 2; Thyroid hormone receptor beta (Homo sapiens), P10828; TRbeta-SRC2 peptide binding, fluorescence polarization; receptor liganded with 1 µM T3; Potency, µM (titrated, usually from 106 µM), without a hit: at the top dose activity change, negative = inhibition, most hits filed as inhibitors; 280,000 compounds, 0.065% hits; AID 1469, 2008;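 note: potency is the fitted concentration of half-maximal effect; plate controls were bound peptide for no effect and peptide without receptor for full effect; nearly all actives have a fitted effect of over 50% in size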
#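 Quantitative HTS by FP: 0.6 uM TRb LBD, 20 nM labeled SRC2 20-mer, 1 uM T3, 5% DMSO; 5 hr ambient incubation; % activity per concentration and potencies from concentration series.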
# TexasRed fluor: Total Fluorescence Counterscreen for Inhibitors of the Interaction of Thyroid Hormone Receptor and Steroid Receptor Coregulator 2; TRb/SRC2 Texas Red total fluorescence interference; Potency, µM (titrated, usually from 106 µM), for inactives: at the highest dose fluorescence change, negative = quenching; 280,000 compounds, 0.29% hits; AID 1479, 2009; active = well fitted curve in either direction with a large enough effect; inconclusive = small, poorly fitted or top-dose-only effect; note: potency is the fitted concentration of half-maximal effect; % is set by controls: 0 for no effect and ±100 for the full control effect
#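 Human TRβ ligand-binding domain (0.6 uM) and Texas Red SRC2 peptide (20 nM) in Tris buffer with 1 uM T3 and 5% DMSO were incubated with pinned compound for 5 hr at ambient temperature. Total fluorescence was computed as S + 2P (555/632 nm).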
# Coupling enz: qHTS Assay for Inhibitors of Fructose-1,6-bisphosphate Aldolase from Giardia Lamblia: Coupling assay counterscreen; coupling enzyme system counterscreen, AmpLite Red fluorescence; activity change, negative = inhibition, % at 58.2 µM, hits read low; 290,000 compounds, 0.67% hits; AID 2472, 2010; in the data active = activity change below about -30%; note: % is set by controls: 0 for no effect and ±100 for the full control effect
#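 Compounds tested against the coupling enzymes alone at 57.5 uM final; readout was AmpLite Red fluorescence (525/598 nm) after 20 min at RT.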
# TSHR antagonist: Antagonists of the Thyroid Stimulating Hormone Receptor: HTS campaign; Thyrotropin receptor (Homo sapiens), P16473; TSHR-expressing cells, TSH-stimulated cAMP HTRF, 2 h; active compounds read low; activity change, negative = inhibition, % at 11.5 µM; 330,000 compounds, 0.2% hits;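 active = activity change below a set negative limit, meaning inhibition stronger than a set level, cut at about -70% in these data; inconclusive = activity change between two set negative limits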; note: % is set by controls: 0 for no effect and ±100 for the full control effect
#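 TSHR-expressing cells were treated with compounds, then stimulated with TSH at EC80 (4nM final) for 2 hours at 37 deg C. Cellular cAMP was measured by HTRF competition between lysate cAMP and cAMP-d2 for a cryptate-labelled anti-cAMP antibody.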
# TCR act: Activators of T cell receptors: qHTS campaign. 330,000 tested, under 10 active. primary human leukocytes, anti-CD3, IL-2 HTRF, 48 h. AID 504894, 2011. Potency, µM (series often up to 9.22 µM), for the others: at the top dose activation of IL-2 secretion, actives largely listed as activators; note: % of control where 0% means no effect
#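 Human primary leukocytes + a-CD3 beads + cpd, 48 hr; IL-2 in supernatant by HTRF (ex 320nm / em 665nm). No co-stimulatory signal supplied.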
# * hit, by the source's call; u = inconclusive; x = no result shown; ! = not active in a repeat; [ ] = another dose, or the depositor's remark. A selection: hits, their analogues and other compounds. The true share with any hit is near 1%. Unless noted, calls come from the whole dose curve; as a rule, active = well fitted curve in the direction sought with a large enough effect; inconclusive = small, poorly fitted or top-dose-only effect, or another doubt; inactive = no such curve, though single readings can be large; an effect the other way counts as inactive or inconclusive.
SMILES,NPSR antag,TRb-SRC2 inh,TexasRed fluor,Coupling enz,TSHR antagonist,TCR act
CCOC(=O)N1CCc2c(sc(NC(=O)c3ccc(Cl)s3)c2C(N)=O)C1,2.5µM*,8%,-5%,0,-47,-3%[46.1 µM]
Nc1ccc(N2CCN(c3ccc(F)cc3)CC2)cc1,-4%,1%,-2%,0,-1,4%
Oc1cccc(/C=N/NC(=S)NCCN2CCOCC2)c1O,-1%,-2%,-2%,-34*,-5,5%
COc1ccc(N2CCN(C(=O)Cc3c(C(=O)O)c(C)cn3C)CC2)cc1,x,4%,-4%,x,x,x
O=C1c2cccc([N+](=O)[O-])c2C(=O)N1C1CCCCC1,x,x,x,-2,3,-8%
Cc1ccc(NC(=O)CCCN2C(=O)COc3ccc(C)cc32)c(Cl)c1,x,2%,0%,x,x,x
C(=N\N1CCN(Cc2cccc3ccccc23)CC1)/c1cccnc1,-13%[46.1 µM],-7%,-7%,-2,-82*,-4%
CCCCSc1nc2sc3c(c2c(=O)n1-c1ccc(C)cc1)CCN(C)C3,x,x,x,1,-74*,6%
COc1ccc(NC(=O)CN2C(=O)COc3ccc(S(=O)(=O)N4CCCCC4)cc32)cc1Cl,x,-7%,0%,x,x,x
COc1ccc(CNC(=O)C2CCN(S(=O)(=O)c3ccc4nc5c(c(C(=O)O)c4c3)CC(C)CC5)CC2)cc1 (configuration not stated),x,0%,-30%,x,-4,-6%
CN(C)NC(=S)Nc1ccc2nc(-c3ccccn3)c(-c3ccccn3)nc2c1,-9%[46.1 µM],-10%,0%,-17,-7,-46%
CC1=C(C(=O)N2CCOCC2)C(c2cc(C)cs2)NC(=O)N1 (configuration not stated),4%[46.1 µM],20µM*,28µM*[fluorescent],2,9,-7%
O=C(CSc1ncnc2scc(-c3ccccc3)c12)N1CCN(Cc2ccc3c(c2)OCO3)CC1,-15%[46.1 µM],4%,45µM*[fluorescent],-2,-14,-4%[46.1 µM]
N#CC(c1cccc(Cl)c1)c1ccc2c(C(F)(F)F)cc(C(F)(F)F)nc2n1 (configuration not stated),10µM*,-2%,-1%,0,x,2%
O=S(=O)(/N=C/c1c(O)ccc2ccccc12)c1ccccc1,x,x,x,-36*,0,-7%
O=C(c1ccc(-c2ccccc2)cc1)N1CCN(c2ncccn2)CC1,-22%[46.1 µM],-2%,-1%,-75*,-11,-16%
CCC(=O)N1CCc2cc(CNS(=O)(=O)c3cc(Cl)ccc3OC)ccc21,x,-5%,0%,x,x,x
[O-][N+]1=c2ccc(Nc3ccccc3)cc2=NC12CCCCC2,10µM*,u,-3%,-50*,-14,-1%
Cc1ccc(NC(=O)c2cc(CN3CCOCC3)on2)cc1Cl,x,-7%,u,x,x,x
COc1ccc2c(c1)CCc1cn3nc(C)cc3nc1-2,36%,-7%,11%,-45*,0,13%
O=C(/C=C/c1ccc(O)cc1)OC[C@H]1O[C@@H](Oc2c(-c3ccc(O)cc3)oc3cc(O)cc(O)c3c2=O)[C@H](O)[C@@H](O)[C@@H]1O,x,10%,-4%,2,x,x
CCN(CC)C(=O)CSc1nc2c(sc(=S)n2-c2ccccc2)c(=O)n1Cc1ccco1,10µM*,-14%,0%,9,-11,1%
O=S1(=O)C=C(Sc2nc3cc(Cl)ccc3o2)c2ccccc21,u,-2%,-3%,-1,-78*,-2%
COc1ccc(C2C3C=CCC(c4cccc(-c5ccc(N(C)C)cc5)c4)C3C(=O)N2Cc2ccccc2)cc1Cl (configuration not stated),x,-8%,1%,2,x,x
